# Results as given in PubChem BioAssay (NCI).
# The panel holds about 79,000 compounds, 15% with a hit somewhere; the sample as a whole holds those more often. Values without a mark were called inactive. No stated cut-off is given here; in the data, active means growth inhibition above about 70%; inactive means the rest.
# Test: NCI Yeast Anticancer Drug Screen. Data for the bub3 strain (AID 167)
# Conditions: S. cerevisiae bub3 mutant strain, at 50.0 µM, hits give high values
# Protocol: Growth inhibition of yeast strains with defined genetic alterations is measured as a screen for potential anti-cancer activity. Selected strains with alterations in DNA damage repair or cell cycle control were exposed to compounds and growth inhibition was measured relative to vehicle treated controls. The strain used in this assay is bub3
row,Structure (SMILES),growth inhibition [%]
1,CC(C)(O)CC(O)(C(F)(F)F)C(F)(F)F,3.35
2,O=C(CCc1ccccc1CO)NCCc1ccccc1,-34.1
3,S=c1[nH]nc2nc3c4ccccc4c4ccccc4c3nn12,21.2
4,Cn1c(=O)c2[nH]c(=S)[nH]c2n(C)c1=O,-18.2
5,COc1ccccc1C1(CBr)OCCO1,-3.85
6,Cc1nc2c(=O)[nH]c(=S)[nH]c2[nH]c1=O,-1.3
7,CCOC(=O)Cn1c(=O)c2nc(SC)sc2n(CC)c1=S,9.45
8,C[C@H](OCc1ccccc1)C(=O)N1CCS(=O)(=O)N2CCC[C@@H]2C1=O,-5.9
9,CCC(C)NC(=O)c1ccccc1C (stereo not given),8.15
10,CCOC(=O)c1ccncc1,-1.5
11,CCCCc1c2c(nc3c1CCCC3=O)CCCC2,37.9
12,CCC#CCN(CCC)CCC,-17.9
13,Cc1c(C2CCC(=O)C2)c2ccccc2n1C (stereo not given),2.1
14,CCOC(CCCl)c1ccccc1 (stereo not given),11.1
15,CC(=O)Nc1cscc1NC(C)=O,16.9
16,Nc1cccc2c1CCC=C2,7.6
17,S=C(N/N=C1\CSCc2ccccc21)Nc1cc(Cl)ccc1Cl,23.9
18,Cc1cc2c(=O)cc(-c3ccccc3Cl)oc2c(C(=O)O)c1C,-2.75
19,O=C(CSc1nnc(Cc2ccccc2)o1)Nc1ccccc1,-35.5
20,CCOC(=O)/C(C#N)=C/c1cc(Br)c(O)c(OC)c1,6.25

row,Structure (SMILES),growth inhibition [%]
1,c1ccc(N=C(C(=Nc2ccccc2)c2ccccc2)c2ccccc2)cc1,4.65
2,CSc1nc(=S)c2[nH]c(=S)[nH]c2[nH]1,21.5
3,O=[S@@]1Nc2cc(Cl)c(Cl)cc2S1,-0.05
4,CCOc1c(F)ccc(F)c1-c1c(F)ccc(F)c1OCC,3.3
5,CN=C/C(C(C)=O)=C(\C)O,8.5
6,COC(OC)C1OC(C)(C)OC1C(OS(=O)(=O)c1ccc(C)cc1)C1COC(C)(C)O1 (stereo not given),1.6
7,Oc1ccc2ccc3[nH]cnc3c2c1,-8.9
8,Cc1cc(Br)ccc1N=c1scc(-c2ccc(Cl)cc2)n1C,16.1
9,CCCCNCC1COc2cccc(OCC)c2O1 (stereo not given),-6.75
10,N=c1c2c(ncn1N)CCN(Cc1ccccc1)C2,-6
11,COc1ccc2oc3cc(NCCN(C)C)ccc3c(=O)c2c1,-19.9
12,COC(=O)C1C(O)CCC2CN3CCc4c([nH]c5cccc(OC)c45)C3CC21 (stereo not given),2
13,OCC(O)C(O)C(O)C(Sc1ccccc1)Sc1ccccc1 (stereo not given),-7.25
14,C=C1CCCCCCCCC/C=C/1SCCCSC,-19
15,CC(C)S(=O)(=O)C(C)C,-13.6
16,CCCOC(=O)Nc1cccc(Cl)c1,-9.35
17,Cc1c(Cl)ccc2c1NC(=O)C2(O)CC(=O)c1ccc(Cl)cc1Cl (stereo not given),10.9
18,COc1ccc(C(=O)/C=C/c2c[nH]c3ccccc23)c(O)c1,9.9
19,CN1c2ccccc2S(=O)(=O)n2c(COc3ccc(Cl)cc3)nnc21,3.05
20,C/C=C/C(=O)OC1CCCC1,10
